# Data from PubChem BioAssay (NCI).
# This is part of a sample that, as a whole, favours compounds with a hit. Of some 83,000 tested, about 20% had one in any assay.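 How to read the values: 0–100, growth inhibition (40 = 60% inhibited); 0, no net growth; -100 to 0, cell death (-40 = 40% of starting cells died; -100 = all dead).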 Unmarked numbers belong to inactive results. Calls of active or inactive are those of the source. The calls were made as follows: active = growth percent below 10; inactive = the rest.
# What was measured:
# Assay in all cases: NCI-60 one-dose screen, 48 h (100 = growth as untreated, 0 = no growth, -100 = all killed)
# Conditions in all cases: 10 µM unless noted
# SR leukemia = tested on: SR leukemia
# RPMI-8226 leukemia = tested on: RPMI-8226 leukemia
# OVCAR-8 ovarian = tested on: OVCAR-8 ovarian
# OVCAR-5 ovarian = tested on: OVCAR-5 ovarian
# OVCAR-4 ovarian = tested on: OVCAR-4 ovarian
# SK-OV-3 ovarian = tested on: SK-OV-3 ovarian
# IGROV1 ovarian = tested on: IGROV1 ovarian
# OVCAR-3 ovarian = tested on: OVCAR-3 ovarian
# HS 578T breast = tested on: HS 578T breast
# NCI/ADR-RES ovarian = tested on: NCI/ADR-RES ovarian
# T-47D breast = tested on: T-47D breast
# BT-549 breast = tested on: BT-549 breast
# MDA-MB-435 melanoma = tested on: MDA-MB-435 melanoma
# SW-620 colon = tested on: SW-620 colon
# MCF7 breast = tested on: MCF7 breast
# HCT-116 colon = tested on: HCT-116 colon
# HCC-2998 colon = tested on: HCC-2998 colon
# KM12 colon = tested on: KM12 colon
SMILES,growth (SR leukemia),growth (RPMI-8226 leukemia),growth (OVCAR-8 ovarian),growth (OVCAR-5 ovarian),growth (OVCAR-4 ovarian),growth (SK-OV-3 ovarian),growth (IGROV1 ovarian),growth (OVCAR-3 ovarian),growth (HS 578T breast),growth (NCI/ADR-RES ovarian),growth (T-47D breast),growth (BT-549 breast),growth (MDA-MB-435 melanoma),growth (SW-620 colon),growth (MCF7 breast),growth (HCT-116 colon),growth (HCC-2998 colon),growth (KM12 colon)
COC(=O)C1=CCC(n2cnc3c(N)ncnc32)O1 (stereo not drawn),102%,118%,96.3%,109%,106%,108%,109%,106%,110%,95.4%,102%,114%,102%,106%,120%,98.6%,106%,100%
CC(NNC(=S)N1CCCCCC1)c1ccc2ccccc2n1 (stereo not drawn),34.5%,56.1%,18.1%,50.3%,30.2%,50.9%,19.3%,47.4%,78.5%,20.8%,29.8%,66.6%,40.6%,36%,16.5%,26.5%,36.6%,34.9%
Cc1ccc2nc3c(n2c1)C(=O)C(=O)c1ccccc1-3,-44.5% (active),-51.9% (active),-68.1% (active),-74% (active),-98.4% (active),-90.9% (active),-49.1% (active),-82.5% (active),-15.6% (active),-3.7% (active),-44.1% (active),-96.4% (active),-69.6% (active),-80.5% (active),-64.1% (active),-50.4% (active),-54% (active),-26.6% (active)
FCc1ncc(-c2ccc(C(F)(F)F)cc2)c(NC2CCCCCC2)n1,-18% [100 µM] (active),4.24% [100 µM] (active),15.8% [100 µM],32.7% [100 µM],27.2% [100 µM],46.1% [100 µM],27.2% [100 µM],-85% [100 µM] (active),41.4% [100 µM],18.4% [100 µM],-10.9% [100 µM] (active),-50.1% [100 µM] (active),-6.34% [100 µM] (active),4.08% [100 µM] (active),1.01% [100 µM] (active),-2.53% [100 µM] (active),13.4% [100 µM],-59.8% [100 µM] (active)
Nc1c(C(=O)Nc2cccc(Cl)c2)sc2nc3c(cc12)C(O)CCC3 (stereo not drawn),8.19% (active),6.38% (active),36.8%,51.2%,52.7%,35.4%,31.1%,-33.4% (active),24.5%,8.73% (active),52.3%,56%,-37.5% (active),43.9%,17.8%,19.1%,24.9%,26.9%
COCCOCCOCCOCCOc1ccc2c(c1)C(=O)c1nc3ncccc3c(=O)n1-2,-86.3% (active),-55.5% (active),0.221% (active),-98.6% (active),-15.3% (active),-4.3% (active),7.34% (active),-60.7% (active),-25.2% (active),0.343% (active),11.3%,-95.7% (active),-100% (active),-100% (active),-64.6% (active),-32.7% (active),-68.1% (active),-57% (active)
CN[C@@H]1C(OC2[C@H](O[C@H]3[C@H](O)[C@@H](O)[C@H](N=C(N)N)[C@@H](O)[C@@H]3N=C(N)N)OC(C)[C@]2(O)CO)OC(CO)C(O)C1O (stereo partly drawn),102%,103%,103%,102%,111%,112%,105%,116%,112%,105%,111%,112%,102%,104%,111%,105%,97.5%,110%
N#Cc1c(-c2ccccc2)cc(-c2ccccc2)n(CCCCC(=O)O)c1=O,65.1%,96.2%,96%,98%,115%,136%,102%,101%,101%,80.5%,103%,91%,59.4%,90.9%,78.2%,93.3%,95.6%,79.7%
O=c1c2ccccc2c2nccn2c2cc(Cl)ccc12,11%,64.8%,75.3%,53.2%,81.5%,113%,61.7%,99.1%,77.1%,57.5%,84.6%,89%,94.5%,80.7%,122%,76.4%,67.3%,150%
COc1ccc(C2CC(c3ccc(Nc4ccnc5cc(Cl)ccc45)cc3)=NN2C(C)=O)cc1 (stereo not drawn),-9.45% (active),33.8%,72.8%,94.2%,59%,101%,74.4%,64.2%,62.7%,67.7%,40%,68.5%,23%,87.2%,55.7%,61.3%,70%,59.3%
C[C@H](C(=O)N[C@@H](Cc1ccc(-c2ccccc2)cc1)C(=O)NC1CC(C)(C)N(C)C(C)(C)C1)c1ccc(-c2ccccc2)c(F)c1,-40.5% (active),-41.6% (active),-46.5% (active),-70.2% (active),-50.7% (active),-33.3% (active),-26.4% (active),-82.9% (active),-35.1% (active),-5.29% (active),-52.7% (active),-82.5% (active),-84.9% (active),-76.8% (active),-79.6% (active),-87.6% (active),-86.8% (active),-78.6% (active)
